In PubChem BioAssay (NCI):
This is part of a sample that, as a whole, favours compounds with a hit. Of some 79,000 tested, about 15% had one in any assay. A number with no mark means an inactive call. Activity calls are given as the source filed them. No stated cut-off is given here; in the data, active means growth inhibition above about 70%; inactive means the rest.

What was measured:
[1] = NCI Yeast Anticancer Drug Screen. Data for the rad50 strain (AID 155);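 further: 0% = growth of vehicle-only cultures of the same strain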; details: S. cerevisiae rad50 strain growth inhibition, hits give high values
Summary of the method: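 Cells are treated with compound, grown, and their growth is then scored against vehicle-only cultures of the same repair-deficient yeast strain.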

[2] = NCI Yeast Anticancer Drug Screen. Data for the mec2-1 strain (AID 157); details: S. cerevisiae mec2-1 strain, hits give high values
Summary of the method: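 mec2-1 yeast strain, carrying an alteration in DNA damage repair or cell cycle control, was exposed to compounds; growth inhibition was measured relative to vehicle-treated controls.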

[3] = NCI Yeast Anticancer Drug Screen. Data for the sgs1 mgt1 strain (AID 161);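 further: 0% = growth of cultures given vehicle only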; details: S. cerevisiae sgs1 mgt1 strain, hits give high values
Summary of the method: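 Percent growth inhibition was derived by comparing compound-exposed mutant yeast with vehicle-exposed cultures. The strain carries alterations in DNA damage repair.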

[4] = NCI Yeast Anticancer Drug Screen. Data for the cln2 rad14 strain (AID 165);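 further: 0% = growth equal to vehicle treated cultures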; details: S. cerevisiae cln2 rad14 strain, hits give high values
Summary of the method: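 Yeast carrying cln2 and rad14 alterations (cell cycle control and DNA damage repair) were exposed to compounds. Growth inhibition was measured against vehicle-treated controls.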

[5] = NCI Yeast Anticancer Drug Screen. Data for the bub3 strain (AID 167); details: S. cerevisiae bub3 mutant strain, hits give high values
Summary of the method: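 Part of a panel of yeast mutants defective in DNA damage repair or cell cycle regulation. Each strain is grown with compound, and inhibition is calculated relative to solvent-treated cultures.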

[6] = NCI Yeast Anticancer Drug Screen. Data for the mlh1 rad18 strain (AID 175); details: S. cerevisiae mlh1 rad18 strain growth inhibition, hits give high values
Summary of the method: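 Growth inhibition of the yeast strain was measured after compound exposure and expressed relative to vehicle-treated controls. The strain carries defined defects in DNA damage repair.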

[7] = at 5.0 µM (retest, dose inferred, filed as 0.5)
[8] = at 50.0 µM (retest, dose inferred, filed as 5.0)

Compound	growth inhibition [1, 7]	growth inhibition [1, 8]	growth inhibition ([1]; at 50.0 µM)	growth inhibition [2, 7]	growth inhibition [2, 8]	growth inhibition ([2]; at 50.0 µM)	growth inhibition [3, 7]	growth inhibition [3, 8]	growth inhibition ([3]; at 50.0 µM)	growth inhibition [4, 7]	growth inhibition [4, 8]	growth inhibition ([4]; at 50.0 µM)	growth inhibition [5, 7]	growth inhibition [5, 8]	growth inhibition ([5]; at 50.0 µM)	growth inhibition [6, 7]	growth inhibition [6, 8]	growth inhibition ([6]; at 50.0 µM)
N#Cc1c(Cl)nsc1-c1ccc([N+](=O)[O-])cc1	-6%	35%	91.2% (active)	7%	65%	93% (active)	1%	33%	91.1% (active)	27%	59%	88.8% (active)	-6%	80% (active)	92.3% (active)	7%	87% (active)	84.6% (active)
CCOC(=O)C1=NNC(C(=O)c2ccccc2)C1c1ccccc1 (configuration not stated)	3%	49%	33.2%	10%	55%	19.6%	20%	83% (active)	81.2% (active)	4%	19%	-20.3%	8%	40%	81.8% (active)	12%	82% (active)	68.8%
CC(=O)C(C=O)C(C)=O.CC(=O)CC(C)=O.CC(=O)CC(C)=O.[Ru]	4%	59%	36.9%	60%	98% (active)	97.9% (active)	16%	61%	50.5%	0%	44%	36%	-7%	33%	-1.3%	11%	66%	52.8%
CN(C)c1nc(-c2ccccc2)cc(-c2ccc(O)cc2)n1	14%	93% (active)	36.8%	-10%	27%	13.7%	22%	92% (active)	45.9%	22%	48%	45.5%	-2%	77% (active)	60.5%	24%	88% (active)	68.2%
CC1=C/C(=C\c2ccc([N+](=O)[O-])o2)C(=O)O1	95% (active)	99% (active)	99.3% (active)	86% (active)	99% (active)	99.5% (active)	93% (active)	52%	99.2% (active)	97% (active)	99% (active)	99.3% (active)	49%	99% (active)	98.8% (active)	97% (active)	99% (active)	99.2% (active)
COc1ccc(C2SC(C)C(=O)N2c2nc(-c3nc(-c4ccc(Cl)cc4)cs3)cs2)cc1 (configuration not stated)	42%	86% (active)	45%	17%	99% (active)	39.9%	5%	92% (active)	69.3%	4%	99% (active)	83.5% (active)	-17%	99% (active)	27.3%	23%	99% (active)	77% (active)
NC1CCCCC1N.O=C([O-])c1ccc(N=Nc2cccc([N+](=O)[O-])c2)cc1O.O=C([O-])c1ccc(N=Nc2cccc([N+](=O)[O-])c2)cc1O.[Pt+4]	15%	23%	-2.95%	18%	36%	-2.45%	-20%	36%	3%	-8%	20%	-18.6%	28%	45%	-19.4%	25%	34%	6.8%
CC(C)(c1ccc(OC#N)cc1)c1ccc(OC#N)cc1	21%	78% (active)	66%	-23%	87% (active)	53.4%	4%	40%	79.5% (active)	23%	88% (active)	61.4%	1%	95% (active)	25%	-14%	59%	47%
Brc1c2nc3ccccc3nc2n2ccc3ccccc3c12	-37%	59%	47.8%	-11%	86% (active)	43%	-18%	78% (active)	54.5%	-14%	83% (active)	44.1%	-37%	83% (active)	21%	-38%	69%	59.5%
CC(C)C1=CC23CCC4C(C)(C(=O)O)CCCC4(C)C2CC1C1C(=O)C=CC(=O)C13 (configuration not stated)	86% (active)	93% (active)	94.3% (active)	81% (active)	97% (active)	96.3% (active)	82% (active)	97% (active)	90.2% (active)	75% (active)	96% (active)	62%	91% (active)	96% (active)	96.9% (active)	88% (active)	97% (active)	55.4%
CCOC(=O)OC(=S)N(C1CCCCC1)C1CCCCC1	4%	58%	50.5%	0%	90% (active)	16.6%	5%	76% (active)	50.8%	5%	58%	41.4%	-1%	77% (active)	61.9%	1%	85% (active)	60.8%
Cc1cc(O)ccc1C1(c2ccc(F)cc2)OC(=O)c2ccccc21 (configuration not stated)	31%	99% (active)	90.1% (active)	32%	99% (active)	91.8% (active)	37%	99% (active)	88.2% (active)	31%	97% (active)	91.5% (active)	29%	98% (active)	90.3% (active)	45%	99% (active)	89.6% (active)
FC(F)(F)c1cc(NC(=S)SC2CCCCC2)ccc1Cl	12%	97% (active)	41%	4%	99% (active)	79.2% (active)	4%	98% (active)	88% (active)	-16%	97% (active)	88.8% (active)	12%	98% (active)	85.9% (active)	16%	97% (active)	90% (active)
Cc1ccc(S(=O)(=O)NNc2nc(N(C)C)nc(N(C)C)n2)cc1	1%	7%	9.15%	7%	14%	5.4%	3%	13%	5.5%	4%	4%	52.2%	-1%	4%	4.4%	2%	8%	3.85%
NC(=O)c1ncn(C2OC(CO)C(O)C2O)c1O (configuration not stated)	20%	6%	-7.65%	-9%	-10%	-11.4%	-3%	7%	11.3%	13%	10%	4%	1%	32%	-7.85%	2%	-4%	-47.8%
O=C1c2ccccc2-c2cc(S)c([N+](=O)[O-])cc21	-10%	12%	9.15%	-9%	10%	18.5%	-1%	12%	36.8%	1%	2%	21%	4%	14%	9.45%	-6%	4%	18.5%
S=C(Nc1cc(Cl)cc(Cl)c1)SCc1ccccc1	33%	78% (active)	99.1% (active)	25%	54%	99.5% (active)	30%	74% (active)	99.2% (active)	-9%	48%	98.7% (active)	4%	68%	99.2% (active)	31%	82% (active)	99.3% (active)
CN(C)c1ccc(-c2c(C#N)c(S)n(NS(=O)(=O)c3ccccc3)c(=O)c2C#N)cc1	94% (active)	96% (active)	35.4%	31%	95% (active)	75.3% (active)	38%	95% (active)	61.2%	50%	69%	31.8%	45%	93% (active)	58.1%	91% (active)	94% (active)	60.7%
CCc1cccc(C)c1NC(=O)C1=C(C)NC(C)=C(C(=O)Nc2c(C)cccc2CC)C1c1ccc2c(c1)OCO2	32%	32%	91.2% (active)	27%	27%	89.3% (active)	33%	33%	89.6% (active)	20%	20%	84.2% (active)	26%	26%	90% (active)	37%	37%	87.2% (active)
